High-throughput results: PubChem, National Center for Advancing Translational Sciences (NCATS)
Most compounds without a hit are left out; they make up all but 11% or so of the library.
HP1b binding inh: HP1-beta chromodomain-methylated histone interaction inhibition | AID 540317 | Potency, µM (doses to about 114 µM), hits mostly inhibitors | P83916 | AlphaScreen HP1-beta / biotin-H3K9me3 peptide binding | 0.56% of 390,000 active; note: nearly all actives have a fitted effect of over 70% in size
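Compound inhibition of the preformed complex between 50 nM HP1-beta and 50 nM biotinylated H3K9me3 peptide was read by AlphaScreen. Buffer was PBS pH 7.4 with 0.01% Tween-20. Incubations ran 30 min at room temperature, with 10 ug/mL donor/acceptor beads.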
BAZ2B inh: BAZ2B (human) inhibition; Q9UIF8; AlphaScreen BAZ2B-H3K14Ac peptide displacement; Potency, µM (titrated, usually from 114 µM), usual class: inhibitors; 4.4% of 360,000 active; AID 504333; note: nearly all actives have a fitted effect of over 60% in size
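Inhibition is scored as reduced AlphaScreen emission. The BAZ2B/b-H3(5-23)K14Ac complex (50 nM each) in PBS pH 7.4, 0.01% Tween-20 meets compound (up to 110 uM) for 30 min at RT before bead addition.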
JMJD2A Tudor inh: blocks the human JMJD2A Tudor domain. O75164. AlphaScreen JMJD2A-Tudor / H3K4me3 peptide binding. Potency, µM (series often up to 114 µM), most hits filed as inhibitors. 4.4% of 390,000 active. AID 504339; note: nearly all actives have a fitted effect of over 50% in size
G9a block: G9a (human) methyltransferase inhibition; G9a H3K9 monomethylation, AlphaScreen, 2 h; 8.8% of 350,000 active; Potency, µM (titrated, usually from 102 µM), actives largely listed as inhibitors; note: nearly all actives have a fitted effect of over 75% in size
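Quantitative HTS format: methyltransferase activity on a biotin-tagged H3K9 peptide is measured by AlphaScreen, using a rabbit anti-monomethyl-H3K9 antibody with streptavidin donor and anti-IgG acceptor beads. Final levels are 20 nM enzyme, 500 nM peptide, 20 uM SAM; 2 h RT.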
L3MBTL1 block: L3MBTL1 (human) inhibition | 0.66% of 230,000 active | AlphaScreen L3MBTL1–H3K9me1 peptide binding | Q9Y468 | Potency, µM (top dose mostly 57.1 µM), usual class: inhibitors; note: nearly all actives have a fitted effect of over 60% in size
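First, the protein-peptide complex forms for 30 min at room temperature (L3MBTL1 50 nM, biotinylated H3K9me1 peptide 75 nM). Next, compounds are pin-transferred and incubated 30 min. Finally, AlphaScreen beads are added and read after 30 min.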
Of the large screens only hits and unclear results are named; the others gave an inactive call. Calls come from the whole dose curve; as a rule, active = well fitted inhibition curve with a large enough effect; inconclusive = small, poorly fitted or top-dose-only effect; inactive = no such curve, though single readings can be large or run the other way.

Cc1ccccc1CNC(=O)CN1C(=O)CCCc2ccccc21	none (no result: L3MBTL1 block)
CCn1ccnc1CN(C)Cc1cn(-c2ccc(C)cc2)nc1-c1ccc(F)cc1	HP1b binding inh inconclusive, BAZ2B inh 50µM, JMJD2A Tudor inh inconclusive
CCC(CC)NC(=O)c1ccc(NS(=O)(=O)c2ccc3[nH]c(=O)[nH]c3c2)cc1	BAZ2B inh inconclusive (no result: G9a block, L3MBTL1 block)
COc1cc(NC(=O)c2ccc3c(Cl)c4c(nc3c2)CCC4)cc(OC)c1OC	G9a block 28µM (no result: L3MBTL1 block)
O=C(CSc1ccc(-c2ccccn2)nn1)N1CCCC1	BAZ2B inh 7.08µM, JMJD2A Tudor inh 3.16µM, G9a block 3.55µM (no result: L3MBTL1 block)
Cc1ccccc1Cn1cc(S(=O)(=O)c2ccc(F)cc2)c(=O)c2cc3c(cc21)OCO3	none (no result: L3MBTL1 block)
COc1cc(C(=O)N2CCN(C(=O)c3cccc4ccccc34)CC2)cc(OC)c1OC	none (no result: L3MBTL1 block)
Cc1cn2c(=O)c(S(=O)(=O)NCCc3ccccc3)c(C)nc2s1	none (no result: L3MBTL1 block)
CCc1nc(SCC(=O)NNC(=O)c2ccc(OC)cc2)c2ccccc2n1	JMJD2A Tudor inh 50.1µM
NC(=O)Oc1ccc(Cc2ccccc2)cc1	none (no result: HP1b binding inh, BAZ2B inh, JMJD2A Tudor inh, L3MBTL1 block)
CC(C)C[C@@H](CN)NC(=O)c1nc[nH]c1C(=O)N[C@@H](Cc1c[nH]c2ccccc12)C(=O)CNC[C@H](C)NC(=O)c1nc[nH]c1C(=O)N[C@@H](C)C(=O)O	JMJD2A Tudor inh 56µM (no result: BAZ2B inh, G9a block, L3MBTL1 block)
c1cc2c(cc1C1CCCCC1)c1c3n2CCCNC3CCC1 (stereo not given)	HP1b binding inh inconclusive, BAZ2B inh 35.5µM, JMJD2A Tudor inh 44.7µM, G9a block 17.8µM
CC(C)NCCCCOc1ccc(Br)cc1Cl	JMJD2A Tudor inh 32µM (no result: G9a block)
NC(=O)c1nc(Nc2ccccc2)sc1NC(=O)c1ccccc1Br	G9a block inconclusive (no result: L3MBTL1 block)
CC(C)=CCc1c2c(c(O)c3c(=O)c4c(oc13)-c1cc(O)c(O)cc1OC4C=C(C)C)C=CC(C)(C)O2 (stereo not given)	HP1b binding inh inconclusive, JMJD2A Tudor inh 35.5µM (no result: BAZ2B inh, G9a block, L3MBTL1 block)
CC(=O)N1CCN(C(=O)c2ccc(NS(=O)(=O)c3ccc4[nH]c(=O)[nH]c4c3)cc2)CC1	none
CCOc1ccc(/C=C2\SC(=S)N(CCC(=O)Nc3ccccc3C(=O)O)C2=O)cc1	BAZ2B inh inconclusive, G9a block 35µM (no result: L3MBTL1 block)
Cc1ccc(NC(=O)Cn2ccn(-c3ccccc3)c(=O)c2=O)cc1	none (no result: L3MBTL1 block)
Oc1ccc(Cl)cc1C1C=C(c2ccc3c(c2)OCO3)NC(c2cc(Br)ccc2F)N1 (stereo not given)	JMJD2A Tudor inh inconclusive (no result: BAZ2B inh, G9a block, L3MBTL1 block)
Cn1c2ccccc2c(=O)c2c(=O)n(-c3ccc(F)cc3)c(C3CCCCC3)nc21	none (no result: BAZ2B inh, G9a block, L3MBTL1 block)
COc1ccc(N2CCN(S(=O)(=O)c3ccc(OC)cc3)CC2)cc1	HP1b binding inh inconclusive, BAZ2B inh inconclusive, JMJD2A Tudor inh inconclusive, G9a block 25µM
CCOC(=O)C1CCCN(CC(O)COc2ccc(OC)cc2C(C)(C)C)C1 (stereo not given)	HP1b binding inh 7.9µM, BAZ2B inh 50µM, JMJD2A Tudor inh inconclusive, G9a block 13µM
CCOc1ccccc1NC(=O)CSc1nnc(CC)c(CC)n1	none (no result: L3MBTL1 block)
COc1ccccc1NC(=O)c1oc2ccccc2c1NC(=O)c1cccc(OC)c1OC	none (no result: L3MBTL1 block)
O=C(/C=C/c1ccccc1F)c1cccc([N+](=O)[O-])c1	BAZ2B inh inconclusive, JMJD2A Tudor inh inconclusive, G9a block 28.2µM
CCN(CC)c1ccc(C(=S)NC2CCCCC2)cc1	HP1b binding inh 32µM, BAZ2B inh 22µM, JMJD2A Tudor inh inconclusive
CO/N=C/c1cccn1-c1nccc(N(C)C)c1C#N	none (no result: G9a block)
O=C(NCc1n[nH]c(=S)n1-c1cccc(Cl)c1)c1cccs1	HP1b binding inh inconclusive, JMJD2A Tudor inh 20µM, G9a block 20µM
CCOC(=O)C1CCCN(Cc2nc(N)nc(Nc3ccc(OC)cc3)n2)C1 (stereo not given)	BAZ2B inh inconclusive, JMJD2A Tudor inh 20µM (no result: L3MBTL1 block)
O=c1[nH]c2ccc(S(=O)(=O)N3CCN(c4ccccc4F)CC3)cc2s1	G9a block 14.1µM
